# Compound activity from PubChem BioAssay.
# SIRT5 inh: blocks human SIRT5 desuccinylation of peptide. Q9NXA8. Purified SirT5, succinyl-peptide AMC, trypsin-coupled fluorescence. inhibition, % at 15 µM. 330,000 compounds, 1.1% hits; in the data active = inhibition above about 15%
# NSD2 inh: blocks human histone methyltransferase NSD2; O96028; NSD2 peptide methylation, AlphaScreen, 120 min; inhibition, % at 12.5 µM; 310,000 compounds, 0.54% hits; AID 743445; in the data active = inhibition above about 50%
# Casp6 inh: caspase-6 (human) enzyme inhibition. P55212. purified caspase-6, Z-VEID-R110 cleavage fluorescence. inhibition, % at 12.5 µM. 350,000 compounds, 0.53% hits;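 active = mean inhibition across replicates at least about 35%, with every replicate also reaching that limit, limit read from the data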;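 also: 0% = median of neutral control wells and 100% = no fluorescence left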
# Target sequence (P55212 24-179 limits assumed): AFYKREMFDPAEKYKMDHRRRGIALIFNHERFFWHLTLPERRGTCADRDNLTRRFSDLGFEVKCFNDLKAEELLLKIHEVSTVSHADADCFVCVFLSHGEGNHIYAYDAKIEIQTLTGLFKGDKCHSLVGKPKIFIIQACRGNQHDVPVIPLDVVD
# Target sequence (P55212 194-293 limits assumed): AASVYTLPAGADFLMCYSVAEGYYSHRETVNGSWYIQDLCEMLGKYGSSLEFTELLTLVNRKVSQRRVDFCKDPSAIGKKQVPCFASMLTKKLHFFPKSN
# SUMO HTRF inh: inhibitors of human SUMOylation (UBC9); P63279; HTRF SUMOylation assay, SAE1/SAE2 + UBC9, in vitro; inhibition, % at 35 µM; 290,000 compounds, 0.36% hits; AID 2006; in the data active = inhibition above about 50%, passing the limit was not always enough
# Target sequence (P63279 whole entry, looked up): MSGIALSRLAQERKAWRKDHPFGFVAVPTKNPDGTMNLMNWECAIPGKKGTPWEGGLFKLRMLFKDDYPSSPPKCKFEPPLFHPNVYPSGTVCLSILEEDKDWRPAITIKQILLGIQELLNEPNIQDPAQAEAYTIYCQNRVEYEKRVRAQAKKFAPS
# Active calls of the source: *; · = not tested or not shown; ! = not confirmed by another sample. In the library only some 1.6% were active in any assay of this set; here they are far more common.
SMILES,SIRT5 inh,NSD2 inh,Casp6 inh,SUMO HTRF inh
CN1CCN(CCC(=O)N/N=C/c2cc([N+](=O)[O-])ccc2OC(F)F)CC1,22.6*,5.5,-10.1,3.8
COc1cccc(NC(=O)N2CC3(C2)[C@H](c2ccccc2)[C@H](CO)N3C(=O)C2CCC2)c1,·,·,-1.2,·
COc1ccc(Cl)cc1NC(=O)CN(C)CC(=O)Nc1ccc(Br)cc1,-4.6,·,-8.3,-29.2
C[C@@H]1CN([C@@H](C)CO)C(=O)c2cc(C#CCN(C)C)cnc2O[C@@H]1CN(C)S(=O)(=O)c1ccccc1,0.6,·,-2.6,·
CC(=O)N(C)C[C@H]1Oc2ncc(C3=CCCC3)cc2C(=O)N([C@H](C)CO)C[C@@H]1C,1.6,·,-1.6,·
C[C@@H]1CCCCO[C@H](CN(C)S(=O)(=O)c2cn(C)cn2)[C@H](C)CN([C@@H](C)CO)C(=O)c2cc(NC(=O)NC3CCCCC3)ccc2O1,4.3,·,-2.6,·
C[C@@H]1CN([C@@H](C)CO)C(=O)c2cc(C#CC3CCCC3)cnc2O[C@@H]1CN(C)S(=O)(=O)c1cccc(F)c1,5.3,·,-1.7,·
CCCNC(=O)C[C@H]1CC[C@@H]2[C@H](COc3ccc(NC(=O)Nc4cccc(C)c4)cc3C(=O)N2C)O1,0.1,·,1.4,·
O=C(NNC(=O)c1ccccc1Br)c1ccc2nc[nH]c2c1,-1.7,-4.2,47.0*,14.9
CCN(C(=O)CSc1nc2scc(-c3ccccc3)c2c(=O)n1N)C1CCS(=O)(=O)C1 (configuration not stated),19.8*,1.2,0.5,·
O=S(=O)(c1cccs1)N1CCCCN2[C@H](CO)[C@H](c3ccc(Br)cc3)[C@@H]2C1,0.3,·,-0.8,·
C[C@H](CO)N1C[C@H](C)[C@H](CN(C)S(=O)(=O)c2ccc(F)cc2)Oc2c(NC(=O)c3nc4ccccc4s3)cccc2C1=O,24.3*,·,0.7,·
O=C(NN1C(=O)NC2(CCCCC2)C1=O)c1ccc(Cl)c(Cl)c1,16.9*,1.1,0.1,·
Cc1ccc(/C=C2/C(=N)N3N=C(CC(=O)N4CCCC4)SC3=NC2=O)o1,6.4,3.9,11.1,3.4
C[C@@H]1CCCCO[C@H](CN(C)C(=O)CCC(F)(F)F)[C@H](C)CN([C@@H](C)CO)C(=O)c2cc(NS(=O)(=O)c3ccc(Cl)cc3)ccc2O1,16.7*!,·,0.9,·
COCC(=O)N1C[C@@H](C)[C@@H](OC)CN(C)C(=O)c2cc(NC(=O)c3cc(C)on3)ccc2OC[C@H]1C,19.2*,·,3.4,·
O=C(N[C@H]1CC[C@H](CCNS(=O)(=O)c2ccccc2)O[C@H]1CO)c1cccnc1,-3.2,·,-2.0,·
CNCCC(Oc1ccccc1OC)c1ccccc1 (configuration not stated),21.8*,·,·,·
C[C@H](CO)N1C[C@H](C)[C@H](CN(C)CC2CCCCC2)Oc2ccc(NS(=O)(=O)c3ccc(F)cc3)cc2CC1=O,9.6,·,2.1,·
Cc1ccc(Sc2ccc(/C=C3/C(=O)NN(c4ccccc4)C3=O)o2)cc1,8.4,10.6,23.6,16.7
Cc1ccc(S(=O)(=O)N[C@H]2C=C[C@H](CC(=O)N3CCc4ccccc4C3)O[C@H]2CO)cc1,-1.6,·,1.5,·
COCC(=O)NC[C@@H]1N[C@@H](CO)[C@H]1c1ccc(C2=CCCCC2)cc1,-0.8,·,-2.5,·
CNC[C@H]1Oc2ccc(NC(=O)Cc3cn(C)c4ccccc34)cc2CC(=O)N([C@H](C)CO)C[C@@H]1C,-2.2,·,0.9,·
O=C(N[C@H]1CC[C@H](CCNS(=O)(=O)Cc2ccccc2)O[C@H]1CO)c1ccccc1F,1.7*,·,-0.9,·
O=C(/C=C/c1ccc([N+](=O)[O-])cc1)OCC(=O)c1ccc[nH]1,22.7*,-1.3,-0.3,·
CCCCN(C(=O)c1cccc(-n2cccc2)c1)c1c(N)n(CCCC)c(=O)[nH]c1=O,0.8,3.5,43.5*,·
O=C(/C=C/c1ccccc1)Oc1ccccc1O,·,1.7,·,·
COc1ccc(N=C2NC(=O)/C(=C\c3ccco3)S2)cc1,2.6,-2.5,-2.8,61.6*
COc1ccccc1NC(=O)Nc1ccc2c(c1)C(=O)N(C)C[C@H](OC)[C@H](C)CN[C@@H](C)CO2,22.0*,·,2.3,·
CCC(NS(=O)(=O)c1ccc(C)cc1)C(=O)O (configuration not stated),·,-1.5,·,13.2
